# Test results published in PubChem BioAssay (Tox21).
# Several values for one entry are separate records, joined by “and”; a condition that tells them apart may be missing. Equal entries are not always repeated. Inconclusive results are not listed. Entries that show only a call come without a potency. Some structures have more than one record in an assay (separate samples or runs), and their calls can disagree. Activity calls are given as the source filed them. Unless noted, the call rests on the fitted dose curve; in most records, active means well fitted curve in the direction sought with a large enough effect in the repeat runs; inconclusive means weak or mixed curves; inactive means no such curve, though single readings can be large; an effect the other way counts as inactive or inconclusive.
# Columns and labels:
# [1] = qHTS assay to identify small molecule agonists of the hypoxia (HIF-1) signaling pathway - cell viability counter screen (AID 1224844; calls by dose curve; further: nearly all actives have a fitted effect of over 50% in size; further: potency means the concentration at half of the fitted maximal effect)
# Procedure, shortened: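 Cytotoxicity measured by CellTiter-Glo ATP luminescence in the wells also read for beta-lactamase signal. Cells were HRE-bla ME-180 (2,000/well, 0.5% dialyzed FBS), exposed to compounds for 17 h at 37C.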
# [2] = qHTS assay to identify small molecule agonists of H2AX (AID 1224845; active means well fitted activation curve with a large enough effect in the signal ratio in the repeat runs, not every such curve was filed as active; the % refers to the signal ratio)
# Procedure, shortened: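 Phospho-H2AX Ser139 measured by HTRF (ex 320 nm; em 665 and 620 nm) after 24 hr antibody incubation. Compounds, 15 concentrations, 0.76% DMSO, were applied to CHO-K1 cells for 3hr at 37C before lysis.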
# [3] = qHTS assay to identify small molecule agonists of H2AX - cell viability counter screen (AID 1224847; calls by dose curve; further: nearly all actives have a fitted effect of over 30% in size; further: potency means the concentration at half of the fitted maximal effect)
# Procedure, shortened: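 Compounds tested at 15 concentrations were incubated 3 hr at 37C with wild-type CHO-K1 cells; cellular ATP-based luminescence (CellTiter-Glo) indicated viability.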
# [4] = qHTS assay to identify small molecule antagonists of the estrogen related receptor (ERR) signaling pathway from Tox21 library (AID 1224848); further: nearly all actives have a fitted effect of over 50% in size; further: potency means the concentration at half of the fitted maximal effect
# Procedure, shortened: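 ERR cell line, 2,000 cells/well. 6 h settle, then compound (DMSO) added; 18 h at 37 C; ONE-Glo luminescence after 30 min RT.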
# [5] = qHTS assay to identify small molecule agonists of the estrogen related receptor (ERR) signaling pathway from Tox21 library (AID 1224849; calls by dose curve; further: nearly all actives have a fitted effect of over 15% in size); settings: ERR reporter cell line, ONE-Glo luciferase, 18 h
# Procedure, shortened: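 Luminescent agonist read-out (One-Glo, 30-minute room-temperature incubation) following 18-hour compound treatment at 37 C of the ERR cell line, which had been plated 6 hours before dosing.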
# [6] = qHTS RealTime-Glo MT Cell Viability Assay in HepG2 cells - 24 hour (AID 1224867); further: nearly all actives have a fitted effect of over 50% in size; further: potency means the concentration at half of the fitted maximal effect
# Procedure, shortened: (§1)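 HepG2 cells (600/well) were dispensed with RealTime-Glo reagents, incubated 5 h at 37 °C, then treated with compounds in DMSO for up to 40 h. Nonlytic NanoLuc luminescence reflecting viable cells was read at each stated time point.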
# [7] = A CellTox Green Cytotoxicity Assay to monitor cytotoxicity in HEK293 cells - 0 hour (AID 1224869); further: nearly all actives have a fitted effect of over 50% in size
# Procedure, shortened: (§2)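 Fluorescence from a DNA-binding dye excluded by viable cells was measured repeatedly in the same HEK293 wells (600 cells/well) during continuous compound exposure at 37 C. Each assay gives one read point: 0, 8, 16, 24, 32 or 40 h.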
# [8] = qHTS RealTime-Glo MT Cell Viability Assay in HepG2 cells - 40 hour (AID 1224870); further: nearly all actives have a fitted effect of over 50% in size; further: potency means the concentration at half of the fitted maximal effect
# Procedure, shortened: (§3)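 Real-time viability: cells seeded at 600 per well together with NanoLuc and cell-permeant prosubstrate, compounds added after 5 h incubation. Luminescence tracked at 0, 8, 16, 24, 32 and 40 h of exposure.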
# [9] = A CellTox Green Cytotoxicity Assay to monitor cytotoxicity in HEK293 cells - 40 hour (AID 1224871); further: nearly all actives have a fitted effect of over 45% in size; further: potency means the concentration at half of the fitted maximal effect
# Procedure, shortened: as §2
# [10] = qHTS RealTime-Glo MT Cell Viability Assay in HEK293 cells - 16 hour (AID 1224872); further: nearly all actives have a fitted effect of over 50% in size; further: potency means the concentration at half of the fitted maximal effect
# Procedure, shortened: (§4)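 HEK293 cells seeded with NanoLuc/prosubstrate reagent, rested 5 h at 37 C, then dosed and kept at 37 C up to 40 h. Nonlytic real-time luminescence from viable cells read at 0, 8, 16, 24, 32 and 40 h.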
# [11] = qHTS RealTime-Glo MT Cell Viability Assay in HepG2 cells - 8 hour (AID 1224873); further: nearly all actives have a fitted effect of over 55% in size; further: potency means the concentration at half of the fitted maximal effect
# Procedure, shortened: as §3
# [12] = qHTS RealTime-Glo MT Cell Viability Assay in HEK293 cells - 40 hour (AID 1224874); settings: RealTime-Glo luminescence; max response: stronger effect = lower value; further: nearly all actives have a fitted effect of over 50% in size; further: potency means the concentration at half of the fitted maximal effect
# Procedure, shortened: (§5)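 Luminescence, which tracks viable cell number through reduction of the prosubstrate to a NanoLuc substrate, was read over continuous 37 C culture. Cells (600/well) were premixed with reagent and rested 5 h before 23 nL of compound in DMSO was pinned.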
# [13] = A CellTox Green Cytotoxicity Assay to monitor cytotoxicity in HEK293 cells - 24 hour (AID 1224875); further: nearly all actives have a fitted effect of over 45% in size; further: potency means the concentration at half of the fitted maximal effect
# Procedure, shortened: as §2
# [14] = A CellTox Green Cytotoxicity Assay to monitor cytotoxicity in HepG2 cells - 16 hour (AID 1224876); further: nearly all actives have a fitted effect of over 45% in size; further: potency means the concentration at half of the fitted maximal effect
# Procedure, shortened: (§6)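 Real-time cytotoxicity: fluorescence of a cell-impermeant cyanine dye binding DNA of dead HepG2 cells, measured repeatedly (0–40 h) during compound exposure at 37 C. Cells seeded 600/well with reagent, dosed after 5 h.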
# [15] = qHTS RealTime-Glo MT Cell Viability Assay in HepG2 cells - 32 hour (AID 1224877); further: nearly all actives have a fitted effect of over 55% in size; further: potency means the concentration at half of the fitted maximal effect
# Procedure, shortened: as §1
# [16] = A CellTox Green Cytotoxicity Assay to monitor cytotoxicity in HepG2 cells - 24 hour (AID 1224878); further: nearly all actives have a fitted effect of over 45% in size; further: potency means the concentration at half of the fitted maximal effect
# Procedure, shortened: as §6
# [17] = A CellTox Green Cytotoxicity Assay to monitor cytotoxicity in HepG2 cells - 40 hour (AID 1224879); further: nearly all actives have a fitted effect of over 40% in size; further: potency means the concentration at half of the fitted maximal effect
# Procedure, shortened: as §6
# [18] = qHTS RealTime-Glo MT Cell Viability Assay in HEK293 cells - 0 hour (AID 1224880)
# Procedure, shortened: as §5
# [19] = qHTS assay to identify small molecule agonists of the hypoxia (HIF-1) signaling pathway (AID 1224846; active means well fitted activation curve with a large enough effect in the signal ratio in the repeat runs, not every such curve was filed as active; the % refers to the signal ratio)
# Procedure, shortened: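 Compounds added to ME-180 cells carrying hypoxia-response-element beta-lactamase reporter (0.5% dialyzed FBS, 5 h preplating), 17 h at 37C; agonist activity detected by CCF4-AM B/G FRET read-out.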
# [20] = qHTS RealTime-Glo MT Cell Viability Assay in HEK293 cells - 32 hour (AID 1224868); further: nearly all actives have a fitted effect of over 50% in size; further: potency means the concentration at half of the fitted maximal effect
# Procedure, shortened: as §4
compound,measurement,setting,value
CCCCC1(COC(=O)CCC(=O)O)C(=O)N(c2ccccc2)N(c2ccccc2)C1=O,Potency,[1],inactive
same,Potency,[2],inactive
same,Potency,[3],inactive
same,Potency,[4],inactive
same,"activity change, positive = activation",[5]; at 42.5 µM (top of the series),-6.77% (inactive)
same,"activity change, positive = activation",[5]; at 92.4 µM (top of the series),3.58% (inactive) and -11.1% (inactive)
same,Potency,[6],inactive
same,Potency,[7],inactive
same,Potency,[8],inactive
same,Potency,[9],inactive
same,Potency,[10],inactive
same,Potency,[11],inactive
same,max response,[12],0.752% (inactive) and 12.4% (inactive) and 1.85% (inactive)
same,Potency,[13],inactive
same,Potency,[14],inactive
same,Potency,[15],inactive
same,Potency,[16],inactive
same,Potency,[17],inactive
same,Potency,[18],inactive
CNNCc1ccc(C(=O)NC(C)C)cc1,Potency,[1],inactive
same,Potency,[2],inactive
same,outcome,[19],inactive
same,Potency,[3],inactive
same,Potency,[6],inactive
same,Potency,[7],inactive
same,Potency,[8],inactive
same,Potency,[9],inactive
same,Potency,[10],inactive
same,Potency,[11],inactive
same,max response,[12],2.93% (inactive) and 2.31% (inactive) and 7.98% (inactive)
same,Potency,[13],inactive
same,Potency,[14],inactive
same,Potency,[15],inactive
same,Potency,[16],inactive
same,Potency,[17],24.5 µM (active) and 15.5 µM (active) and 23.9 µM (active)
same,Potency,[18],inactive
Nc1c2c(nc3ccccc13)CCCC2,Potency,[1],inactive
same,Potency,[2],inactive
same,Potency,[3],inactive
same,Potency,[4],61.1 µM (active) and 54.5 µM (active) and inactive
same,"activity change, positive = activation",[5]; at 42.5 µM (top of the series),-6.1% (inactive)
same,"activity change, positive = activation",[5]; at 92.4 µM (top of the series),-44% (inactive) and -30.5% (inactive)
same,Potency,[6],inactive
same,Potency,[7],inactive
same,Potency,[8],inactive
same,Potency,[9],inactive
same,Potency,[10],inactive
same,Potency,[11],inactive
same,max response,[12],-28% (inactive) and -11.6% (inactive) and 18.3% (inactive)
same,Potency,[13],inactive
same,Potency,[14],inactive
same,Potency,[15],inactive
same,Potency,[16],inactive
same,Potency,[17],inactive
same,Potency,[18],inactive
Cc1ncc([N+](=O)[O-])n1CCO,Potency,[1],inactive
same,Potency,[2],inactive
same,Potency,[3],inactive
same,Potency,[4],inactive
same,"activity change, positive = activation",[5]; at 42.5 µM (top of the series),4.15% (inactive)
same,"activity change, positive = activation",[5]; at 92.4 µM (top of the series),5.04% (inactive) and 2.17% (inactive)
same,Potency,[6],inactive
same,Potency,[20],inactive
same,Potency,[7],inactive
same,Potency,[8],inactive
same,Potency,[9],inactive
same,Potency,[10],inactive
same,Potency,[11],inactive
same,max response,[12],2.44% (inactive) and 13.2% (inactive) and 5.09% (inactive)
same,Potency,[13],inactive
same,Potency,[14],inactive
same,Potency,[15],inactive
same,Potency,[16],inactive
same,Potency,[17],inactive
same,Potency,[18],inactive
CCN(Cc1c(F)cccc1Cl)c1c([N+](=O)[O-])cc(C(F)(F)F)cc1[N+](=O)[O-],Potency,[1],21.9 µM (active)
same,Potency,[2],inactive
same,outcome,[19],inactive
same,Potency,[4],61.1 µM (active)
same,"activity change, positive = activation",[5]; at 92.4 µM (top of the series),-20.2% (inactive)
same,Potency,[6],inactive
same,Potency,[20],49 µM (active)
same,Potency,[7],inactive
same,Potency,[8],inactive
same,Potency,[9],inactive
same,Potency,[10],27.5 µM (active)
same,Potency,[12],54.9 µM (active)
same,Potency,[13],inactive
same,Potency,[14],inactive
same,Potency,[15],inactive
same,Potency,[16],inactive
same,Potency,[17],inactive
same,Potency,[18],inactive
O=c1[nH]cc(F)c(=O)[nH]1,Potency,[1],10.1 µM (active) and inactive
same,Potency,[2],inactive
same,Potency,[3],inactive
same,Potency,[6],inactive
same,Potency,[20],inactive
same,Potency,[7],inactive
same,Potency,[8],inactive
same,Potency,[9],50.8 µM (active) and inactive
same,Potency,[10],inactive
same,Potency,[11],inactive
same,max response,[12],-1.84% (inactive) and 1.38% (inactive)
same,Potency,[13],inactive
same,Potency,[14],inactive
same,Potency,[15],inactive
same,Potency,[16],inactive
same,Potency,[17],45.3 µM (active) and inactive
same,Potency,[18],inactive
CCCCCCCCCCCC[N+](C)(C)Cc1ccccc1,Potency,[1],53.9 µM (active)
same,Potency,[2],inactive
same,Potency,[3],98.8 µM (active) and 110 µM (active) and 49.2 µM (active)
same,Potency,[6],12.1 µM (active) and 21.2 µM (active) and 8.49 µM (active)
same,Potency,[20],3.4 µM (active) and 2.99 µM (active) and 2.13 µM (active)
same,Potency,[7],inactive
same,Potency,[8],8.54 µM (active) and 16.8 µM (active) and 6.74 µM (active)
same,Potency,[9],42.8 µM (active) and 47.4 µM (active) and 23.9 µM (active)
same,Potency,[10],24.1 µM (active) and 23.8 µM (active) and 8.49 µM (active)
same,Potency,[11],48 µM (active) and 53.2 µM (active) and 26.8 µM (active)
same,Potency,[12],1.91 µM (active) and 2.12 µM (active) and 1.9 µM (active)
same,Potency,[13],42.8 µM (active) and 47.4 µM (active) and 23.9 µM (active)
same,Potency,[14],21.5 µM (active) and 26.7 µM (active) and 19 µM (active)
same,Potency,[15],9.58 µM (active) and 18.9 µM (active) and 6.74 µM (active)
same,Potency,[16],19.1 µM (active) and 23.8 µM (active) and 10.7 µM (active)
same,Potency,[17],13.5 µM (active) and 18.9 µM (active) and 8.49 µM (active)
same,Potency,[18],inactive
CCCCC(CC)C(=O)O (centres undefined),Potency,[1],inactive
same,Potency,[2],inactive
same,outcome,[19],inactive
same,Potency,[3],inactive
same,Potency,[6],inactive
same,Potency,[7],inactive
same,Potency,[8],inactive
same,Potency,[9],inactive
same,Potency,[10],inactive
same,Potency,[11],inactive
same,Potency,[13],inactive
same,Potency,[14],inactive
same,Potency,[15],inactive
same,Potency,[16],inactive
same,Potency,[17],inactive
same,Potency,[18],inactive
CCOC(N)=O,Potency,[1],inactive
same,Potency,[2],inactive
same,outcome,[19],inactive
same,Potency,[3],inactive
same,Potency,[6],inactive
same,Potency,[7],inactive
same,Potency,[8],inactive
same,Potency,[9],inactive
same,Potency,[10],inactive
same,Potency,[11],inactive
same,max response,[12],6.85% (inactive) and 12.6% (inactive) and -3.78% (inactive)
same,Potency,[13],inactive
same,Potency,[14],inactive
same,Potency,[15],inactive
same,Potency,[16],inactive
same,Potency,[17],inactive
same,Potency,[18],inactive
CCCc1cc(=O)[nH]c(=S)[nH]1,Potency,[1],inactive
same,Potency,[2],inactive
same,Potency,[3],inactive
same,Potency,[6],inactive
same,Potency,[20],inactive
same,Potency,[7],inactive
same,Potency,[8],inactive
same,Potency,[9],inactive
same,Potency,[10],inactive
same,Potency,[11],inactive
same,max response,[12],1.97% (inactive) and 2.41% (inactive) and 2.9% (inactive)
same,Potency,[13],inactive
same,Potency,[14],inactive
same,Potency,[15],inactive
same,Potency,[16],inactive
same,Potency,[17],inactive
same,Potency,[18],inactive
CC(O)(P(=O)(O)O)P(=O)(O)O,Potency,[1],inactive
same,Potency,[2],inactive
same,Potency,[3],inactive
same,Potency,[6],inactive
same,Potency,[20],inactive
same,Potency,[7],inactive
same,Potency,[8],inactive
same,Potency,[9],inactive
same,Potency,[10],inactive
same,Potency,[11],inactive
same,max response,[12],-0.279% (inactive) and 1.56% (inactive) and -3.74% (inactive)
same,Potency,[13],inactive
same,Potency,[14],inactive
same,Potency,[15],inactive
same,Potency,[16],inactive
same,Potency,[17],inactive
same,Potency,[18],inactive
